The list is not random: actives were taken first. Their share in the collection is about 4.8%.
hcDAF-12 act – H. contortus DAF-12 activation, primary screen; HEK293 hcDAF-12 lit1-tk-luc reporter, luminescence; 0% DMSO, 100% Δ7-dafachronic acid; activation, % at 6.8 µM; actives 1.4% (n = 370,000);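 active = activation above the mean of all tested compounds plus 3 SD, cut at about 5.5% in these data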;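 also: 100% = response to 3 µM Δ7-dafachronic acid high control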
hgDAF-12 ag – activates the H. glycines DAF-12 receptor ligand-binding domain | actives 1.8% (n = 370,000) | HEK293 GAL4-hgDAF12 UAS-luciferase reporter, agonist luminescence; normalized to butyrate control | activation, % at 6.8 µM;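 active = activation above a cutoff set at the mean of all screened compounds plus 3 SD, cut at about 10% in these data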;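 also: 0% = DMSO wells and 100% = sodium butyrate wells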
ssDAF-12 act – S. stercoralis DAF-12 activation, primary screen; actives 1% (n = 370,000); HEK293 ssDAF-12/GRIP1 lit1-tk-luc reporter, luminescence; % of 3 µM dafachronic acid response; activation, % at 6.8 µM;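 active = activation above the mean over all tested compounds plus 3 SD, cut at about 0.9% in these data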;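 also: 0% = DMSO-only wells and 100% = 3 µM delta7-dafachronic acid wells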
DAX1 inh-1 – inhibitors of human orphan nuclear receptor DAX1 (NR0B1); P51843; HEK293 Gal4-DAX1 luciferase reporter, luminescence; inhibition, % at 6.75 µM; actives 0.99% (n = 340,000);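 active = inhibition above the mean over all tested compounds plus 3 SD, cut at about 4.2% in these data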;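 also: 0% = DAX1-transfected cells with DMSO and 100% = empty-vector control cells with DMSO; inhibition shows as a rise in luminescence from relieved DAX1 repression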
DAX1 inh-2 – inhibitors of DAX1 repression of SF-1 activated StAR promoter; HEK293T StAR-luciferase reporter, SF-1/DAX-1 repression relief; inhibition, % at 6.8 µM; actives 1.1% (n = 370,000); AID 652010;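 active = inhibition above the mean over all tested compounds plus 3 SD, cut at about 3.6% in these data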;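 also: 0% = DAX-1 cells with DMSO and 100% = cells lacking DAX-1 with DMSO; higher inhibition means more luminescence from relief of DAX-1 repression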
NR1D1 modulator – modulators of human Rev-erb alpha DNA binding; P20393; Rev-erbα–FITC-DNA binding, fluorescence polarization, 90 min; activity, % at 10 µM; actives 0.79% (n = 370,000);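 active = activity above about 14%, limit read from the data; passing the limit was not always enough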;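 also: 0% = DMSO wells with 35 nM protein and 100% = DMSO wells with 750 nM protein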
Target sequence (P20393 whole entry, looked up): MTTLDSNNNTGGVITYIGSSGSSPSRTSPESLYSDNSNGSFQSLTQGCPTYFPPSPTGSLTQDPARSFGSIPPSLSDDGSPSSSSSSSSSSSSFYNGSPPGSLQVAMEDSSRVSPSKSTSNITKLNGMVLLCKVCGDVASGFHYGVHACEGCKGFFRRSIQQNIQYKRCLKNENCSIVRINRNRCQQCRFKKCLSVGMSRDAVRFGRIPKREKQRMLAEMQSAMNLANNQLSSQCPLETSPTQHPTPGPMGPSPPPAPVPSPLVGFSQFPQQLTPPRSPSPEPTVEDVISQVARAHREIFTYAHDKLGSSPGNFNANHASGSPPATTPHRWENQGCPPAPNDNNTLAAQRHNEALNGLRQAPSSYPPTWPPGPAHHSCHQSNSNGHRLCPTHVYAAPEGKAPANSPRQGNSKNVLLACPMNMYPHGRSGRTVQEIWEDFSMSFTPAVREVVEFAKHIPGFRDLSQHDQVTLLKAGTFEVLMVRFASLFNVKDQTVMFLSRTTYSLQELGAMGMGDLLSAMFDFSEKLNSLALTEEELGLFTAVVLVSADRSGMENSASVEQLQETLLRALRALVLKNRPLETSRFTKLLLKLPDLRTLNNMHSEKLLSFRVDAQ
NR1D1 mod conf – Rev-erb alpha (human) modulation, hit confirmation; activation, % at 25 µM; AID 1259319; shares compounds with NR1D1 modulator; actives 61% (n = 3,000); Rev-erb alpha FITC-DNA binding, fluorescence polarization, 90 min;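 active = activation at or above a set limit, or at least 3 SD above the negative control mean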;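 also: 0% = 35 nM protein with DMSO and 100% = 750 nM protein high control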
RORg counter – affects RORgamma DNA binding in a Rev-erb alpha counter-screen; shares compounds with NR1D1 modulator; purified RORgamma protein-FITC-DNA binding, fluorescence polarization; IC50, µM; actives 8% (n = 910); AID 1259320;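 active = Compounds whose fitted half-maximal concentration for disrupting protein-DNA binding is below 10 micromolar; the record names Rev-erb in its text, so the target is in doubt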
Starred values were filed as active, the others as inactive.

For CCC(=O)N1CCCC(C)(C(=O)Nc2nccc3cccnc23)C1 (stereo not drawn) the results were hcDAF-12 act 0.6, hgDAF-12 ag 0.8, ssDAF-12 act -0.2, DAX1 inh-2 -1.1 and NR1D1 modulator -2.6.
Screening Cc1ccsc1C(=O)Nc1ccc(O)c(-c2nc3ccccc3s2)c1 returned hcDAF-12 act 3.2, hgDAF-12 ag 2.3, ssDAF-12 act -0.4, DAX1 inh-1 0.0, DAX1 inh-2 0.3, NR1D1 modulator 449.8*, NR1D1 mod conf 353.9* and RORg counter >40.
For COc1ccc(-c2cccc3[nH]c4c(c23)CCN2C(=O)[C@H]3[C@H](C)ON(C)[C@H]3C[C@@H]42)cc1 the results were hcDAF-12 act -2.2, hgDAF-12 ag -3.2, ssDAF-12 act -0.8, DAX1 inh-2 -1.2 and NR1D1 modulator 0.2.
For CCN(CC)C(=O)c1ncn2c1C(=O)NC[C@@H]2C the results were hcDAF-12 act 0.5, hgDAF-12 ag 1.1, ssDAF-12 act -1.2, DAX1 inh-2 -0.2 and NR1D1 modulator -0.3.
`O=C(NC(=S)Nc1ccccc1Br)C1CC1` gave hcDAF-12 act 0.2, hgDAF-12 ag 3.4, ssDAF-12 act -1.2, DAX1 inh-1 0.7, DAX1 inh-2 0.7 and NR1D1 modulator -5.4.
`COc1nc(-c2ccc(Cl)cc2)ccc1-c1noc(-c2ccco2)n1` gave hcDAF-12 act -0.8, hgDAF-12 ag -0.9, ssDAF-12 act -0.4, DAX1 inh-1 0.4, DAX1 inh-2 -0.1, NR1D1 modulator 31.5* and NR1D1 mod conf 0.9.
`O=c1[nH]c(SCCOc2ccccc2)nc2ccccc12` gave hcDAF-12 act -1.6, hgDAF-12 ag 2.5, ssDAF-12 act -2.2, DAX1 inh-1 2.5, DAX1 inh-2 0.6, NR1D1 modulator 45.7* and NR1D1 mod conf 25.1*.
O=C(OC1C(OC(=O)c2cccnc2)C(OC(=O)c2cccnc2)C(OC(=O)c2cccnc2)C(OC(=O)c2cccnc2)C1OC(=O)c1cccnc1)c1cccnc1 (stereo not drawn) was read as NR1D1 modulator 4.9.
Cc1cc(C)c(N=C2SCC(=O)N2Cc2ccco2)c(C)c1 was read as hcDAF-12 act -1.0, hgDAF-12 ag -0.1, ssDAF-12 act -0.2, DAX1 inh-1 -0.1, DAX1 inh-2 0.3, NR1D1 modulator 43.2*, NR1D1 mod conf 36.8* and RORg counter >40.
CCOC(=O)c1cc(C#N)c(SCC(=O)O)[nH]c1=O was read as hcDAF-12 act 0.8, hgDAF-12 ag 0.9, ssDAF-12 act -1.7, DAX1 inh-1 0.2, DAX1 inh-2 0.8 and NR1D1 modulator -0.2.
CCCCn1c(SCC(=O)Nc2cc(C)on2)nc2ccccc2c1=O was read as hcDAF-12 act -0.3, hgDAF-12 ag 1.1, ssDAF-12 act -1.4, DAX1 inh-1 -0.2, DAX1 inh-2 -0.3, NR1D1 modulator 42.9* and NR1D1 mod conf 14.1.
For OC(COCc1ccccc1)COCc1ccccc1 the results were hcDAF-12 act -0.7, hgDAF-12 ag -0.6, ssDAF-12 act -1.2, DAX1 inh-1 -1.4, DAX1 inh-2 1.2 and NR1D1 modulator 0.5.
CCOC(=O)c1cccc(-c2cc(C(C)=O)c3n(c2=O)CCC3)c1 was read as hcDAF-12 act -0.8, hgDAF-12 ag 0.4, ssDAF-12 act -1.1, DAX1 inh-2 0.2 and NR1D1 modulator 3.5.
Screening COc1ccc(Cl)cc1NC(=O)c1[nH]c(C)c(C(C)=O)c1C returned hcDAF-12 act 2.8, hgDAF-12 ag 2.0, ssDAF-12 act -0.2, DAX1 inh-1 0.0, DAX1 inh-2 0.1, NR1D1 modulator 30.6*, NR1D1 mod conf 35.0* and RORg counter >40.
`O=[N+]([O-])c1cc(S(=O)(=O)Nc2ccccc2)ccc1NCc1ccccc1` gave hcDAF-12 act -0.2, hgDAF-12 ag 0.1, ssDAF-12 act -1.7, DAX1 inh-1 -0.1, DAX1 inh-2 -0.2 and NR1D1 modulator -1.9.
`CC[C@H](NC(=O)[C@@H](Cc1ccccc1)NC(=O)[C@H]1O[C@@H](n2cnc3c(=O)[nH]c(N)nc32)[C@H](O)[C@@H]1O)c1ccccc1` gave hcDAF-12 act -2.7, hgDAF-12 ag 1.3, ssDAF-12 act -0.7, DAX1 inh-2 0.7 and NR1D1 modulator -0.4.
`CCCn1c(/N=C/c2ccc3c(c2)OCO3)nc2ccccc21` gave hcDAF-12 act -1.2, hgDAF-12 ag -0.2, ssDAF-12 act -1.6, DAX1 inh-1 0.5, DAX1 inh-2 0.0 and NR1D1 modulator -4.0.
Cc1cc(C)cc(NC(=S)/C(=C(\[O-])c2ccc(Cl)s2)[n+]2cccc(C)c2)c1 was read as hcDAF-12 act 0.0, hgDAF-12 ag 0.8, ssDAF-12 act -1.5, DAX1 inh-1 0.7, DAX1 inh-2 -0.4 and NR1D1 modulator 4.7.
Cc1cccc(-c2cccc3c4c([nH]c23)[C@@H]2C[C@H](N(C)C(=O)Nc3ccccc3)[C@H]([C@H](C)O)CN2CC4)c1 was read as hcDAF-12 act -0.6, hgDAF-12 ag -1.4, ssDAF-12 act -1.5, DAX1 inh-2 0.0 and NR1D1 modulator 0.4.
Screening Cc1cccc(Nc2nc3c(S(=O)(=O)c4ccccc4)nnn3c3ccccc23)c1 returned hcDAF-12 act -0.5, hgDAF-12 ag 1.9, ssDAF-12 act -1.6, DAX1 inh-1 0.0, DAX1 inh-2 0.1, NR1D1 modulator 39.4* and NR1D1 mod conf 7.9.
O=C(CCc1ccccc1)N[C@H]1[C@@H](OC(=O)c2cccnc2)CCC[C@@]12C(=O)N(Cc1ccccc1)c1ccccc12 was read as hcDAF-12 act -4.7, hgDAF-12 ag -7.8, ssDAF-12 act -2.0, DAX1 inh-2 -2.0 and NR1D1 modulator -1.3.
`COc1ccc(NC(=O)CSc2nnc3ccc(-c4ccccn4)nn23)cc1` gave hcDAF-12 act -0.8, hgDAF-12 ag -1.3, ssDAF-12 act -1.2, DAX1 inh-1 -1.1, DAX1 inh-2 0.6 and NR1D1 modulator 3.1.
For O=[N+]([O-])c1ccc2c(c1)Cc1cc(F)ccc1-2 the results were hcDAF-12 act -0.5, hgDAF-12 ag 0.4, ssDAF-12 act -1.4, DAX1 inh-1 0.9, DAX1 inh-2 -0.8, NR1D1 modulator 70.2*, NR1D1 mod conf 61.0* and RORg counter >40.
O=C(CN1C(=O)C2CCCN2c2ncc(Cl)cc21)NCc1ccc2c(c1)OCO2 (stereo not drawn) was read as hcDAF-12 act -1.1, hgDAF-12 ag -1.2, ssDAF-12 act -1.1, DAX1 inh-1 -1.7, DAX1 inh-2 -0.4, NR1D1 modulator 46.2* and NR1D1 mod conf 36.1*.
Screening O=C(Cc1nnc(NC(=O)Nc2ccccc2)s1)Nc1ccccc1 returned hcDAF-12 act 0.3, hgDAF-12 ag 0.1, ssDAF-12 act -0.9, DAX1 inh-2 -0.4 and NR1D1 modulator 0.8.

High-throughput results from PubChem.
